Data reported in PMC7862700, “An all-to-all approach to the identification of sequence-specific readers for epigenetic DNA modifications on cytosine”.

What was measured:
Assay in all cases: DAPPL (digital affinity profiling via proximity ligation, sequencing); 10 mM Tris-HCl pH 7.5, 50 mM NaCl, 1 mM DTT, 4% glycerol, room temperature, 30 min; GST-TFs on glutathione beads, 16-mer random dsDNA library, 0.1% formaldehyde crosslink after washing; high values mean tight binding
Conditions in all cases: protein: recombinant; tags: N-terminal GST; dsDNA, one strand shown
ELK1 = biological target: T1, ELK1 (Homo sapiens, UniProt P19419 1-428)
T1 sequence: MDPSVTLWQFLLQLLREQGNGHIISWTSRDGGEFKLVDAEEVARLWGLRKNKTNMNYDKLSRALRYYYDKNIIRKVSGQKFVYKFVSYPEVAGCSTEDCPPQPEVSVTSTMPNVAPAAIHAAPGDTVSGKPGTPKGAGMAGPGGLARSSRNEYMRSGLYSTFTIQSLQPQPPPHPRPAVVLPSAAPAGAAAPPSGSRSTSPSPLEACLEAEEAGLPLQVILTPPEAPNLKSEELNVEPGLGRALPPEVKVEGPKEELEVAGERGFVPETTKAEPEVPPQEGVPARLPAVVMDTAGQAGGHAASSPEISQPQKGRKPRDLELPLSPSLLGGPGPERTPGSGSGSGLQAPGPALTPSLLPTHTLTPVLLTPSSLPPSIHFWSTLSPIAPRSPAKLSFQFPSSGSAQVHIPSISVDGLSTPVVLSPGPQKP
Outline: (§1)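 GST fusions of human transcription factors were expressed in yeast and captured with glutathione beads. Once given DNA barcodes and pooled alongside a tag-only sample, they were incubated for 30 min at room temperature with 200 nmole of a random double-stranded 16-mer DNA library in Tris/NaCl/DTT/glycerol buffer, then washed, crosslinked (0.1% formaldehyde), proximity-ligated, PCR-amplified and sequenced on an Illumina NextSeq500. The binding signal of each hexamer is its read frequency for a factor divided by its frequency for the tag-only sample.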

GABPA = biological target: T2, GABPA (Homo sapiens, UniProt Q06546 1-454)
T2 sequence: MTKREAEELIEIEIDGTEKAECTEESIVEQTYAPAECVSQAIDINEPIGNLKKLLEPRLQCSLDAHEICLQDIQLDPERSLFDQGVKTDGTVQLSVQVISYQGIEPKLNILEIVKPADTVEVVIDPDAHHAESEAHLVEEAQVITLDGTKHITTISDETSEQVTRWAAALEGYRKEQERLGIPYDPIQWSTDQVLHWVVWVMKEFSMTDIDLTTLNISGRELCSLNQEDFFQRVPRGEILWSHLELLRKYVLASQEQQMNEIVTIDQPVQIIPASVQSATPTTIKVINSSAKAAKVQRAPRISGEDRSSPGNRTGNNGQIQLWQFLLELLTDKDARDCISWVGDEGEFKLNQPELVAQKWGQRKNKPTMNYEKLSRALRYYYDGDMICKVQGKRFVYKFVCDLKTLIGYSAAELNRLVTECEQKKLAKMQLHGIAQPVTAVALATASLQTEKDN
Outline: as §1

ERG = biological target: T3, ERG (Homo sapiens, UniProt P11308 1-479)
T3 sequence: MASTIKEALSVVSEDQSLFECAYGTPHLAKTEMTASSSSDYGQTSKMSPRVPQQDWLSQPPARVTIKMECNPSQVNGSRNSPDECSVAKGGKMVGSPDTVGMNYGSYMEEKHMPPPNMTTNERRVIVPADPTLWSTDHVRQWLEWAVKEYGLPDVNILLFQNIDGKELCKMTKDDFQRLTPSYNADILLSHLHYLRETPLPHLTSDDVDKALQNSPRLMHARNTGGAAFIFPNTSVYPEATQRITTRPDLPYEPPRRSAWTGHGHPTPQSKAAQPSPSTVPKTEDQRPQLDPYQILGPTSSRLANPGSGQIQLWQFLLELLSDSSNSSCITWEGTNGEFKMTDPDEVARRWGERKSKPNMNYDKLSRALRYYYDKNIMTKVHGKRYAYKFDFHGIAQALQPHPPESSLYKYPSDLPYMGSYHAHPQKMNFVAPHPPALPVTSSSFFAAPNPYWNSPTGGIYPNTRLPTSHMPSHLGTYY
Outline: as §1

ELF1 = ELF1 (Homo sapiens, UniProt P32519 1-619)
Sequence of ELF1 (P32519 whole entry): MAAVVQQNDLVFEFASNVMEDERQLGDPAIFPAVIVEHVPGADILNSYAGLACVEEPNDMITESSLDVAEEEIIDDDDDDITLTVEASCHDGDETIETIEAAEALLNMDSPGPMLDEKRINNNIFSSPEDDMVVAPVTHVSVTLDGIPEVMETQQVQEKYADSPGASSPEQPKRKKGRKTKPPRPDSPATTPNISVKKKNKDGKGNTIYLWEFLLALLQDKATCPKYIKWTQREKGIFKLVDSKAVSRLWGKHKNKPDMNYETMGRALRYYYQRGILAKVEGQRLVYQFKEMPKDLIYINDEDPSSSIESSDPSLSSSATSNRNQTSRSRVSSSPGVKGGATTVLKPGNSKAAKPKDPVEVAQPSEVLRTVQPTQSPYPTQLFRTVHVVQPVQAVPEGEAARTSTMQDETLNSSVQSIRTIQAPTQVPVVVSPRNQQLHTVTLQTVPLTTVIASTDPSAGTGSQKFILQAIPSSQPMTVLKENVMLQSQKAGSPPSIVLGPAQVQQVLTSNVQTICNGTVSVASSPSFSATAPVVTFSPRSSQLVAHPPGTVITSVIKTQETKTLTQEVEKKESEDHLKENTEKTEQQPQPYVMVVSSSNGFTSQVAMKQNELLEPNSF
Outline: as §1

EHF = biological target: T4, EHF (Homo sapiens, UniProt Q9NZC4 1-300)
T4 sequence: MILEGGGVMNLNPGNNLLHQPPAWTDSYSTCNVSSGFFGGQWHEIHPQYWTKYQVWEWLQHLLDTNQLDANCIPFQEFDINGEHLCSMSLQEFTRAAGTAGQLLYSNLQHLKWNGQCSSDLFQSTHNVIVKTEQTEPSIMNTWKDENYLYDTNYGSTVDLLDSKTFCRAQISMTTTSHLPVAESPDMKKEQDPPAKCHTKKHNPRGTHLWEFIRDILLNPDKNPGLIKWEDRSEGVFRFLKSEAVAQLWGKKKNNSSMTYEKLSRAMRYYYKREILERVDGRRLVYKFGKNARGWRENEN
Outline: as §1

SPIB = SPIB (Homo sapiens, UniProt Q01892 1-262)
Sequence of SPIB (Q01892 whole entry): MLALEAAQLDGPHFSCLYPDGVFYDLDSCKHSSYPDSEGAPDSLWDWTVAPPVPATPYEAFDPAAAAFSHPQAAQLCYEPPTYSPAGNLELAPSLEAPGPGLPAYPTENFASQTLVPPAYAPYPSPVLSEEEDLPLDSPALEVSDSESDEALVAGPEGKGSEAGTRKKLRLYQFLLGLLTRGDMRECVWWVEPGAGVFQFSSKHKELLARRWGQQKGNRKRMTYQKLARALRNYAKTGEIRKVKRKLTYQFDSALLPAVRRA
Outline: as §1

ELK3 = biological target: T5, ELK3 (Homo sapiens, UniProt P41970 1-407)
T5 sequence: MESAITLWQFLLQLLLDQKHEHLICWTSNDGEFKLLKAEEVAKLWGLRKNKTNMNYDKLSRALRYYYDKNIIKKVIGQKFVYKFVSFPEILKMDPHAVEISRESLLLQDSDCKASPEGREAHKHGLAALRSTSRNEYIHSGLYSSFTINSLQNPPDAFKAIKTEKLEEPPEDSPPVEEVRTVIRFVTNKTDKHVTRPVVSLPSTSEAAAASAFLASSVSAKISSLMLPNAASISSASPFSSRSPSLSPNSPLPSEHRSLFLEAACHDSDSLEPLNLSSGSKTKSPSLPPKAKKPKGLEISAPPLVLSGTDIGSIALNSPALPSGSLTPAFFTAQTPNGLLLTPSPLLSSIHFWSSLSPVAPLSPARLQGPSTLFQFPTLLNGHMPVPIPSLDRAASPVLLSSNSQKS
Outline: as §1

FEV = biological target: T6, FEV (Homo sapiens, UniProt Q99581 1-238)
T6 sequence: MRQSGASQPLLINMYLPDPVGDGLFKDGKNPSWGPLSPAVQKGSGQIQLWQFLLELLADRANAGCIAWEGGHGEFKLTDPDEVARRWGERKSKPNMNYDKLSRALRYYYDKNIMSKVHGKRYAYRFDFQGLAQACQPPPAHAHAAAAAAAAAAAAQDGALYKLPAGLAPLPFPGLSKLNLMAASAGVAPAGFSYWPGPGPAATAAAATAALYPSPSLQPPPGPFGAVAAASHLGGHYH
Outline: as §1

ETV5 = ETV5 (Homo sapiens, UniProt P41161 1-510)
Sequence of ETV5 (P41161 whole entry): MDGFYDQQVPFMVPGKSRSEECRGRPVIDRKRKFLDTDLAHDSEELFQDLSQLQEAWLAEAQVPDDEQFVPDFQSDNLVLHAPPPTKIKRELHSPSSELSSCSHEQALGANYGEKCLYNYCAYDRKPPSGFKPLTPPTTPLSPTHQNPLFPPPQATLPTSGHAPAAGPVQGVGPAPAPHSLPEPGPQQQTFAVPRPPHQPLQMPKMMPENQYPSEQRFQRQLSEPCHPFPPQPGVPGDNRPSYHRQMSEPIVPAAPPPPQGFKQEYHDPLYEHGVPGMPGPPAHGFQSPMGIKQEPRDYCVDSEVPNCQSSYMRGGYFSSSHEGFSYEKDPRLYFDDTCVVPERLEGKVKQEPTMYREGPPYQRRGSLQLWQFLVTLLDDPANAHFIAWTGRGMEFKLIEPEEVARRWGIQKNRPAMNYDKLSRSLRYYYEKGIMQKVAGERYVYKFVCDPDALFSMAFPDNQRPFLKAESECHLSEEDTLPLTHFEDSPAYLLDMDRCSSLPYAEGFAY
Outline: as §1

ELF4 = ELF4 (Homo sapiens, UniProt Q99607 1-663)
Sequence of ELF4 (Q99607 whole entry): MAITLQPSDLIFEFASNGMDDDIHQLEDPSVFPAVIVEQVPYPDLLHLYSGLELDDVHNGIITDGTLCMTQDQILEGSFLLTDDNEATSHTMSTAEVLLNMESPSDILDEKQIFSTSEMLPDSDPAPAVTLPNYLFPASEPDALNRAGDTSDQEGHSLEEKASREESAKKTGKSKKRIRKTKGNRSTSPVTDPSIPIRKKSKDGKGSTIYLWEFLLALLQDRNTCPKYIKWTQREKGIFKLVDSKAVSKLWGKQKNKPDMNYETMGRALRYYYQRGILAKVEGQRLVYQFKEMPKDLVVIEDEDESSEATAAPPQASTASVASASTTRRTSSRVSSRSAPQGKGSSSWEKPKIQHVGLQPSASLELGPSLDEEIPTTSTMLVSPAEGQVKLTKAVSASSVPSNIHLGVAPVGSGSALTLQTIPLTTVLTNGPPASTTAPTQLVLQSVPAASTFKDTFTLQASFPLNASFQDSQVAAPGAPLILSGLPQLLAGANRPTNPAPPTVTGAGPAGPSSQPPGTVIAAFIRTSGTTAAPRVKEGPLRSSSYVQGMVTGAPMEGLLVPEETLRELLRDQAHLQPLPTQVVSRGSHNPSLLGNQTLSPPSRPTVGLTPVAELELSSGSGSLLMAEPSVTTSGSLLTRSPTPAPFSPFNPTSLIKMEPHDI
Outline: as §1

ATAATG
binding signal (ELK1): 1.1 fold enrichment (6-mer frequency, TF over GST control) | binding signal (GABPA): 1.06 fold enrichment (6-mer frequency, TF over GST control) | binding signal (ERG): 1.03 fold enrichment (6-mer frequency, TF over GST control) | binding signal (ELF1): 1.11 fold enrichment (6-mer frequency, TF over GST control) | binding signal (EHF): 1.14 fold enrichment (6-mer frequency, TF over GST control) | binding signal (SPIB): 1.19 fold enrichment (6-mer frequency, TF over GST control) | binding signal (ELK3): 1.22 fold enrichment (6-mer frequency, TF over GST control) | binding signal (FEV): 1.08 fold enrichment (6-mer frequency, TF over GST control) | binding signal (ETV5): 1.09 fold enrichment (6-mer frequency, TF over GST control) | binding signal (ELF4): 1.06 fold enrichment (6-mer frequency, TF over GST control)
